Screens deposited in PubChem by National Center for Advancing Translational Sciences (NCATS).
Pf growth 96h – inhibits malaria parasite growth, 96 h; Potency, µM (titrated, usually from 28.7 µM), for the others: at the highest dose activity change, negative = inhibition, usual class: inhibitors; 320,000 tested, 6.9% active; P. falciparum luciferase reporter growth, 96 h; also: potency is read from the fitted curve at half-maximal effect
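Luminescence readout: decreased luciferase signal marks inhibited growth of reporter-expressing P. falciparum in infected red cells (2% hematocrit, 0.05% parasitemia final), exposed to compound two generations (96 h, 37 C, 5% CO2).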
Marburg entry inh – blocks Marburg virus binding to or entry into cells; Marburg virus pseudotyped entry inhibition, cell reporter; Potency, µM (titrated, usually from 37.8 µM), without a hit: at the highest dose activity change, negative = inhibition, most hits filed as inhibitors; 300,000 tested, 1.8% active; AID 540276; calls by dose curve; tested in HEK293 cells; also: potency is read from the fitted curve at half-maximal effect
HCMV antiviral – inhibitors of human cytomegalovirus; HFF cells, HCMV-luciferase reporter, 72 h; hits give low values; activity change, negative = inhibition, % at 57.5 µM; 410,000 tested, 4.5% active; in the data active = activity change below about -60%; inconclusive = no clear call, values can overlap the other calls; inactive = above about -39%
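Two-dose cell screen: HFF monolayers treated with compounds and infected with luciferase-expressing HCMV at 1 PFU/cell, 72 h at 37C, then lysed for luciferase measurement.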
HCV inh – inhibitors of hepatitis C virus infection; Huh7.5.1 HCVcc-Cre infection, luciferase reporter, 44 h; 340,000 tested, 3.4% active; AID 651820; Potency, µM (highest dose often 41.8 µM), without a hit: at the top dose activity change, negative = inhibition, usual class: inhibitors; also: potency is read from the fitted curve at half-maximal effect
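A cell-based infection assay in which seeded cells (1,000 per well) receive test compound after 4 h, are inoculated with HCVcc-Cre at approximately 0.5 moi, and are incubated 44 h before luminescence detection.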
LASV entry inh – inhibitors of Lassa virus binding or cell entry; Lassa virus pseudotype entry inhibition, cell reporter; Potency, µM (titrated, usually from 37.9 µM), for inactives: top-dose activity change, negative = inhibition, hits mostly inhibitors; 300,000 tested, 1.2% active; calls by dose curve; tested in HEK293 cells; also: potency is read from the fitted curve at half-maximal effect; nearly all actives have a fitted effect of over 50% in size
Pf growth 48h – inhibits P. falciparum growth in the first generation, 48 h; P. falciparum luciferase growth in erythrocytes, 48 h; Potency, µM (doses to about 28.7 µM), inactives show at the top dose activity change, negative = inhibition, most hits filed as inhibitors; 310,000 tested, 5.9% active; AID 504832; also: potency is read from the fitted curve at half-maximal effect
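Luciferase-expressing P. falciparum in infected erythrocytes (2% hematocrit, 0.1% parasitemia final) in RPMI 1640/0.5% Albumax were exposed to compound for 48 hours at 37 C, 5% CO2; growth read as luminescence.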
The depositor's hits bear a star; u = inconclusive; x = no result shown; ! = not active in a repeat; [ ] = dose if it differs, or a comment. Hits are enriched below; roughly 14% of the tested compounds scored in any of these assays. Unless noted, calls follow the shape of the dose curve; as a rule, active = well fitted inhibition curve with a large enough effect; inconclusive = small, poorly fitted or top-dose-only effect, or another doubt; inactive = no such curve, though single readings can be large or run the other way. % is scaled to controls: 0 for no effect and ±100 for the full control effect.

SMILES | Pf growth 96h | Marburg entry inh | HCMV antiviral | HCV inh | LASV entry inh | Pf growth 48h
COCCN1C(=O)CSCC1(C)C(=O)NC(C)C (stereo not drawn) | x | x | -1 | x | x | x
c1ccc2c(c1)OCC(CNCC1COc3ccccc3O1)O2 (stereo not drawn) | 0.21µM* | 12%[46.1 µM] | 61 | 24% | 7%[46.1 µM] | 5%
Cc1ccccc1NC(=O)CCC(=O)N1CC(C)Sc2ccccc21 (stereo not drawn) | x | x | u | x | 20%[46.1 µM] | x
COc1cc(OC)cc(-c2nnc(SCC(=O)N3CCOCC3)o2)c1 | 3% | 15%[46.1 µM] | 37 | 6% | 1% | 3.7µM*
O=C(Nc1ccc(Br)cc1)c1ccc(F)c(S(=O)(=O)N2CCN(c3ccccn3)CC2)c1 | -3% | u | -89* | 7.1µM* | u | u
CC(C)CNS(=O)(=O)c1ccc(CCC(=O)Nc2ccc3c(c2)OCCO3)cc1 | 226% | -4% | -5 | 5% | -18% | 12µM*
CCOC(=O)C1=C(CSc2nc3ccccc3s2)NC(=O)NC1c1cc(C)ccc1C (stereo not drawn) | 9.3µM* | u | u | u | u | u
C[C@@H]1[C@@H](c2ccccc2)Cc2nc3ccccc3nc2C[C@H]1C(=O)N1CCCC1 | x | -15%[14.2 µM] | x | x | x | x
CC(Oc1ccccc1)C(=O)Nc1nnc(S(=O)(=O)N2CCCCCC2)s1 (stereo not drawn) | 4% | x | -69*! | 16% | -4%[46.1 µM] | 17%
COc1cccc(Nc2nc(N)nc(CCl)n2)c1 | u | u | -80* | u | u | u
COc1cc2c(cc1OC)CN(CC(=O)Nc1ccc(Cl)cc1Cl)CC2 | -15% | -1% | u | -26% | u | u
CCOC(=O)c1c(C)[nH]c(C2=NNC(=Nc3cccc(Cl)c3)SC2)c1C | 2.1µM* | u | x | u | -23% | 2.1µM*
Cc1noc(C)c1C(=O)N1CCC1(C)C(=O)NS(=O)(=O)Cc1cccc(Cl)c1 (stereo not drawn) | x | x | 16 | x | x | x
CCn1c2ccccc2c2cc(NC(=O)COC(=O)c3ccccc3O)ccc21 | 16% | -26%[46.1 µM] | -16 | 11µM* | u | 6%
Cc1ccc(O)c(-c2cc(C(F)(F)F)[nH]n2)c1 | 15µM* | u | -40 | -26% | 13% | u
Cc1ccc(CCNC(=O)CN(C)S(=O)(=O)c2ccc3c(c2)n(C)c(=O)c(=O)n3C)cc1 | 9.3µM* | 4%[46.1 µM] | -1 | -1% | -1%[46.1 µM] | u
COc1ccc(S(=O)(=O)N2CCN(CC(=O)NC3CCCC3)CC2)cc1 | u | 4%[46.1 µM] | 9 | 7% | -1% | -7%
COc1ccc(NC(=O)CSc2nnc(-c3nonc3NC(C)=O)n2C)cc1Cl | x | 14%[46.1 µM] | -11 | x | -19%[46.1 µM] | x
CCn1cc(S(=O)(=O)CC(=O)Nc2ccc(C)cc2)c2ccccc21 | 2.6µM* | 0% | -29 | -16% | -1% | 6%
Cc1ccc2nc3c(cc(C#N)c(=O)n3-c3nnc(SCc4ccc(F)cc4)s3)c(=O)n2c1 | x | u | 4 | x | u | x
O=C(Cn1c(=O)nc(-c2ccccc2)c2cc(Cl)ccc21)NCCc1ccccc1 | x | x | 13 | x | u | x
C=C(C)C(=O)Nc1cccc(C2=NOC3(C2)C[C@@H](C(N)=O)N(C(=O)CC(c2ccccc2)c2ccccc2)C3)c1 (stereo partly drawn) | u | x | 1 | -20% | x | u
CCc1cccc(CC)c1NC(=S)NC(C)c1ccccc1 (stereo not drawn) | 0% | -27% | -72* | u | -22% | u
Cc1ccc(/C=C2\CCC3=C2OC(N)=C(C#N)C3c2ccc(C)cc2)cc1 (stereo not drawn) | u | 14% | x | u | -21% | u
CCOc1ccc(NC(=O)c2cc(C)nc3c2c(C)nn3-c2cccc(F)c2)cc1 | x | x | -5 | x | u | x
SMILES | Pf growth 96h | Marburg entry inh | HCMV antiviral | HCV inh | LASV entry inh | Pf growth 48h
N/C(=N\OC(=O)c1ccc2ccccc2c1)c1ccncc1 | 14% | x | 33 | u | x | u
CS(=O)(=O)c1ccc(C2=C(c3ccccc3)C(=O)OC2)cc1 | -6% | x | 3 | 7.1µM* | x | -10%
O=C1CCCC=C1C(O)CCOCc1ccccc1 (stereo not drawn) | x | 7%[14.2 µM] | x | x | x | x
O=C(C1CCN(C2CCN(C/C(Cl)=C/c3ccccc3)CC2)CC1)N1CCOCC1 | 10µM* | x | -35 | u | x | -11%
COCC(=O)N(Cc1cc2cc(C)ccc2[nH]c1=O)c1ccc(C)c(C)c1 | 10µM* | u | 4 | 0% | -12% | -8%
Cc1cccc(CCNS(=O)(=O)c2cc3c(cc2C)NC(=O)CO3)c1 | 9.3µM* | x | -17 | -25% | x | 17%
N#C/C(=C(/O)CN1CCOCC1)c1nc(-c2ccccc2)cs1 | u | 18% | 32 | 3% | 21% | x
Cc1occc1C(=O)N/N=C/C=C\c1ccccc1[N+](=O)[O-] | -16% | 26%[46.1 µM] | -75* | u | 5% | -1%
Cc1cc(N2CCN(C(=O)c3ccoc3)CC2)n2nc(-c3ccccc3)cc2n1 | x | x | -8 | x | x | x
CCCC(=O)NC(Nc1cc(C(F)(F)F)ccc1Cl)C(Cl)(Cl)Cl (stereo not drawn) | u | u | -33 | u | 0% | 12µM*
CCCCn1nnnc1C1(C)CCC(=O)N1C1CC1 (stereo not drawn) | x | x | 10 | x | x | x
Cc1ccccc1N1C(N)=NC(N)=NC1(C)C | u | u | -16 | -5% | 18% | u
COc1cccc(CNC(=O)COC(=O)C2CCN(c3ccc(C(F)(F)F)cn3)CC2)c1 | -26% | 26% | -15 | 0% | 21% | 8%
CC1(C)Cc2c(cnn2-c2ccccc2)C(NC(=O)C2(C(N)=O)CC2)C1 (stereo not drawn) | -7% | u | u | 25% | -11% | 9.3µM*
O=C(NC1CCCCC1)C(c1ccccc1)N1CCc2ccccc21 (stereo not drawn) | 12µM* | x | u | -27% | x | x
O=[N+]([O-])c1ccc2c(c1)S(=O)(=O)C=C2 | x | u | x | x | 3.3µM* | x
CC1CCN(C(=O)c2[nH]cnc2C(=O)NCc2ccc(CNC(=O)OC(C)(C)C)cc2)CC1 | -4% | x | -33 | u | x | -4%
Cc1cc(N2CCN(c3ccccn3)CC2)n2cc(-c3ccccc3)nc2n1 | 6.6µM* | -13% | 24 | 9% | 21% | 13µM*
